Entries with a potency or affinity are not part of this list. Inconclusive results are not listed. The source made the active and inactive calls.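 Rule for the calls, unless noted: active = a dose-response fit showing signal loss, with half-maximal concentration no higher than twice the top tested dose; inconclusive = flat fit between 30% and 70% signal loss, or poor fit; inactive = the rest.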
What was measured:
[1] = fungal growth arrest, C. neoformans – Alamar Blue, cherry-picks, dose response (AID 686998;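 active = falling signal with fitted half-maximal potency no higher than twice the top valid tested dose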)
[2] = viability loss in HepG2 hepatoma cells – cell-based, cherry-picks, set 2, cytotoxicity control, dose response (AID 687002)
[3] = viability loss in HeLa cells – cell-based, ATP luminescence, cherry-pick samples, cytotoxicity control, dose response (AID 687004;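 active = a fitted half-maximal concentration no higher than twice the top valid tested dose, with signal falling as cells die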)
[4] = C. neoformans lysis by adenylate kinase leakage – AK release luminescence, cherry-picks, dose response (AID 687000;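 active = fitted dose curve reaches 40% lysis signal rise at or below the highest valid concentration tested for that sample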;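 note: luminescent detection of adenylate kinase leaking from lysed yeast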)
[5] = A549 cell cytotoxicity, dose response, cytotoxicity control, plate reader, cherry-pick, antagonist series (AID 743412; call rule not given here)
[6] = toxicity toward HepG2 liver cells – cell-based, plate reader, cherry-pick, antagonist series, cytotoxicity control, dose response (AID 743416; call rule not given here)
[7] = target: Melanocortin receptor 4 (Homo sapiens) (UniProt P32245); assay: blockade of melanocortin 4 receptor signaling – cell-based, plate reader, cherry pick, counter-screen for LGR2 antagonist project, dose response (AID 743444; call rule not given here)

Measured: outcome

C[C@H]1CN([C@@H](C)CO)S(=O)(=O)c2ccc(Br)cc2O[C@@H]1CN(C)C(=O)CCN1CCCCC1
inactive: [1] | [2] | [3]

C[C@@H]1CN([C@H](C)CO)C(=O)c2cc(NC(=O)Nc3cccc4ccccc34)ccc2O[C@@H]1CN(C)C(=O)Nc1ccccc1
not listed: [3]
inactive: all other assays above

C[C@H](CO)N1C[C@H](C)[C@@H](CN(C)CC2CCOCC2)Oc2ncc(C#Cc3ccc(F)cc3)cc2C1=O
inactive: [1] | [2] | [3]

COc1ccc(S(=O)(=O)N[C@H]2C=C[C@H](CC(=O)N3CCC(Cc4ccccc4)CC3)O[C@@H]2CO)cc1
inactive: [1] | [2] | [3]

CC(C)CC#Cc1cnc2c(c1)C(=O)N([C@H](C)CO)C[C@H](C)[C@H](CN(C)C(=O)c1cccnc1)O2
inactive: [1] | [2] | [3]

CCCN1C[C@H](C)[C@@H](OC)CN(C)C(=O)c2cc(NC(=O)c3cccc(F)c3)ccc2OC[C@@H]1C
inactive: [1] | [2] | [3]

COc1ccc(NC(=S)NCc2ccc(Cl)cc2)c(OC)c1
inactive: [1] | [2] | [3]

C[C@@H]1CN([C@@H](C)CO)C(=O)Cc2cc(NC(=O)c3ccncc3)ccc2O[C@H]1CN(C)Cc1ccncc1
inactive: [1] | [2] | [3]

C[C@@H]1CCCCO[C@H](CN(C)C(=O)CCCN(C)C)[C@@H](C)CN([C@H](C)CO)C(=O)c2cc(NC(=O)Cc3ccccc3)ccc2O1
inactive: [1] | [2] | [3]

CCCC(=O)N1CCC1(C)C(=O)Nc1ccc(C)cc1 (stereo not drawn)
inactive: [1] | [2] | [3]
